# Hits are enriched below; roughly 10% of the tested compounds scored in any of these assays.
# 3T3 cytotox: Cytotoxic Profiling in NIH 3T3 Cell Line of Diverse Libraries Using Quantitative High-Throughput Screening; NIH 3T3 viability, CellTiter-Glo ATP luminescence, 48-72 h; Potency, µM (series often up to 96.7 µM), without a hit: at the highest dose activity change, negative = cytotoxicity, most hits filed as inhibitors; 94,000 compounds, 4.3% hits; also: nearly all actives have a fitted effect of over 55% in size
#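 First NIH 3T3 cells are plated at 400 cells/well; next compound is pinned in; then plates incubate 48 or 72 hr at 37 °C; finally CellTiter-Glo is added and luminescence read after 10 min.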
# NPR1 antag: Natriuretic polypeptide receptor (hNpr1) antagonism - Primary qHTS | HEK293 hNpr1 GloSensor cGMP, ANP-stimulated luminescence | 76,000 compounds, 1.6% hits | Atrial natriuretic peptide receptor 1 (Homo sapiens), P16066 | Potency, µM (series often up to 46.3 µM), inactives show at the highest dose activity change, negative = inhibition, hits mostly inhibitors | AID 1347048, 2019; calls by dose curve; also: nearly all actives have a fitted effect of over 60% in size
# Target sequence (P16066 whole entry, looked up): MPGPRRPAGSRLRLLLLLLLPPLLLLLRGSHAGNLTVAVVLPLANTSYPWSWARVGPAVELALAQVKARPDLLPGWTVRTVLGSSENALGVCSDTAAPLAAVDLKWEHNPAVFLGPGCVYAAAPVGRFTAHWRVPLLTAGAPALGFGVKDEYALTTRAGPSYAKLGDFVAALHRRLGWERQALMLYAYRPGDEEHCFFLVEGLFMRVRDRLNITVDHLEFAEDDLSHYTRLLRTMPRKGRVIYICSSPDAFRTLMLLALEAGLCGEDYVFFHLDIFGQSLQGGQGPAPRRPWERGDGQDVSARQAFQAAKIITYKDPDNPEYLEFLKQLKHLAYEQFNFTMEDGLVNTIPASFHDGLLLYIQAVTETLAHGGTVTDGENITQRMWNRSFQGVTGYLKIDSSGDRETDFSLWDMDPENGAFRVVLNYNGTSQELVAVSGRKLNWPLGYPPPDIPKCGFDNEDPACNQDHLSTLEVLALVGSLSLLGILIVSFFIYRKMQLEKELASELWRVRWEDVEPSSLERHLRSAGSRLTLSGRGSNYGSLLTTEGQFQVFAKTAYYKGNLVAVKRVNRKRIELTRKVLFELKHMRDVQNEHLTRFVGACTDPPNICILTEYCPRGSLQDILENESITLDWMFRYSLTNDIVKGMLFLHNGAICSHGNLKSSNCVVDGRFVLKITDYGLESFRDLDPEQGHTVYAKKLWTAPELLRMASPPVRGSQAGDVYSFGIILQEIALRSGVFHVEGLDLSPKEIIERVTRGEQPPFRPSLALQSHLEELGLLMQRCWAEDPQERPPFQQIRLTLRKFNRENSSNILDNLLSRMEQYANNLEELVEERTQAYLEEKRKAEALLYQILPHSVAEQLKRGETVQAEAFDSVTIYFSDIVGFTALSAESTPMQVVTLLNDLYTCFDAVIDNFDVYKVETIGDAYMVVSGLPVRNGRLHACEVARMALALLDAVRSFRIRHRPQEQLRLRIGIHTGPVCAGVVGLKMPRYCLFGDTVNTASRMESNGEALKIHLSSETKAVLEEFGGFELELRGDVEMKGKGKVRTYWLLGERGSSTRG
#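 Compound pre-incubated 30 min at room temperature on GloSensor-loaded HEK293 cells stably carrying hNpr1 and the pGS-40F cGMP biosensor. Stimulation uses hNppA at 0.1 nM final; luminescence is taken at baseline and 20 min post-agonist.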
# HEK cytotox: Cytotoxic Profiling in HEK 293 Cell Line of Diverse Libraries Using Quantitative High-Throughput Screening; Potency, µM (highest dose often 115 µM), for inactives: top-dose activity change, negative = cytotoxicity, most hits filed as inhibitors; 94,000 compounds, 6.6% hits; AID 1345083, 2018; HEK 293 viability, ATP luminescence (CellTiter-Glo), 48-72 h; also: nearly all actives have a fitted effect of over 60% in size
#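 ATP-coupled CellTiter-Glo luminescence served as viability read-out, recorded 10 min after reagent addition at room temperature. HEK 293 cells, 250 cells/well, had been incubated with pintool-transferred compound for 48 or 72 hr at 37 degree Celsius.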
# GPT2 inh: Primary qHTS assay for inhibitors of Glutamate pyruvate transaminase 2 (GPT2) | Recombinant GPT2, coupled pyruvate oxidase/HRP Amplex Red fluorescence | Potency, µM (titrated, usually from 57.7 µM), inactives show at the top dose activity change, negative = inhibition, most hits filed as inhibitors | 100,000 compounds, 0.25% hits | Alanine aminotransferase 2 (Homo sapiens), Q8TD30; also: nearly all actives have a fitted effect of over 60% in size
#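 GPT2 10ng/uL, a-KG 250uM, L-Ala 2mM, HEPES pH7.5 + 0.0001% Tween; 30 min RT. Then Amplex mix (PO/HRP/ThPP), 30 min RT dark, fluorescence. AOA 50uM used as positive control.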
# Luciferase inh: Firefly luciferase inhibition profiling of diverse chemical library using quantitative high-throughput screening. Luciferin 4-monooxygenase (Photinus pyralis), P08659. purified P. pyralis luciferase, luminescence, biochemical. Potency, µM (doses to about 115 µM), most hits filed as inhibitors. 76,000 compounds, 2.5% hits; also: nearly all actives have a fitted effect of over 65% in size
#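 Luminescence read by CCD imager after adding enzyme (10nM final) to wells holding compound, titrated in qHTS. Substrates 10uM each D-luciferin and ATP; buffer 50mM Tris acetate pH 7.5, 10mM Mg acetate, Tween-20, BSA.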
# Numbers without * were called inactive; i = inactive; ? = inconclusive; nt = no result shown; [ ] = dose if it differs, or a comment. Unless noted, calls follow the shape of the dose curve; as a rule, active = well fitted curve in the direction sought with a large enough effect; inconclusive = small, poorly fitted or top-dose-only effect, or another doubt; inactive = no such curve, though single readings can be large; an effect the other way counts as inactive or inconclusive. % is scaled to controls: 0 for no effect and ±100 for the full control effect; potency is read from the fitted curve at half-maximal effect.
SMILES,3T3 cytotox,NPR1 antag,HEK cytotox,GPT2 inh,Luciferase inh
Cn1ncc2c(C(=O)NCc3ccc(F)cc3)cc(-c3ccc(Cl)nc3)nc21,?,nt,39.8µM*,1.9%,nt
Cc1cc(-c2cc(-c3ccccn3)nc3c(C)noc23)ccn1,?,0.2%[70.6 µM],?,3.5%[88.5 µM],i
COc1cccc(-c2cn3cc(C(=O)NCc4cccc(Cl)c4)nc3s2)c1,?,nt,?,i,nt
O=C(Nc1ccc2c(N3CCCC3)ncnc2c1)c1ccccc1Cl,25.1µM*,0.0%,?,-16.3%,?
COc1ccc(-c2cc(N3CCC(NC(=O)c4cccc(OC(F)(F)F)c4)C3)n[nH]2)cc1 (configuration not stated),?,-9.6%,39.8µM*,2.3%,i
CCC(CC)C(=O)N1CCC2(CCc3nn(CCOC)c(=O)n3CC2)CC1,-10.5%,nt,i,i,nt
COc1cc(CNc2nc(-c3c(C)noc3C)cc3cc(C)oc23)cc(OC)c1,25.1µM*,?,?,-5.5%[88.5 µM],i
N#Cc1cccc(CN2CC(N3CC(C(=O)NCc4ccccc4)CC3=O)C2)c1 (configuration not stated),?,nt,?,-11.0%,nt
O=C(NCCc1ccccc1)C1CCCN(Cc2cccc(-c3ccsc3)c2)C1 (configuration not stated),39.8µM*,nt,?,nt,nt
O=C(N[C@@H]1CN(C(=O)Nc2ccc(OC(F)(F)F)cc2)CCC[C@H]1O)c1ccc(OCCN2CCOCC2)cc1,?,-2.0%,?,-17.1%,?
COc1ccc(-c2ccc3ncc(Nc4cc(F)ccc4OC)n3n2)cn1,-11.0%[138 µM],-6.8%[70.6 µM],?,?,i
Cn1ncc2c(C(=O)NCCc3ccc(F)cc3)cc(-c3ccc(Cl)nc3)nc21,-32.6%,nt,-7.9%,i,nt
O=C1COc2ccc(-c3ccncc3)nc2CN1Cc1ccccc1,?,-17.3%[70.6 µM],?,i,i
COc1cccc(N2C(=O)NC(=NC3CCCCC3)C23CCCN(Cc2ccc(N(C)C)cc2)C3)c1 (configuration not stated),28.2µM*,nt,31.6µM*,i,nt
COc1cc(OC)c(-c2nc3ccc(-c4ccc(OC)c(OC)c4OC)cc3o2)cc1OC,31.6µM*,-21.0%,?,?,i
Oc1ccccc1CN1CCOC[C@H]1c1ncc(-c2ccccc2)[nH]1,100µM*,-16.3%[70.6 µM],?,1.1%[88.5 µM],i
Cc1ccc(Nc2ccnc(N3CCC(NC(=O)C4CC4)CC3)n2)cc1,?,nt,44.7µM*,i,nt
Cc1ccccc1Cn1cc(-c2ccncc2)cc1C(=O)N1CCCC(C)C1 (configuration not stated),?,-8.2%,44.7µM*,3.2%,i
CN(C)CCNC(=O)C[C@@H]1CCNC[C@@H]1Cc1cc(-c2ccc(C(C)(C)C)cc2)on1,39.8µM*,11.5%[70.6 µM],31.6µM*,-0.6%[88.5 µM],i
O=C(Nc1ccc2ncnc(N3CCCCC3)c2c1)c1c(F)cccc1Cl,?,-7.0%,50.1µM*,-15.4%,i
Cc1ccccc1CN1Cc2nc(-c3cnn(Cc4ccccc4)c3)ccc2OCC1=O,22.4µM*,?,35.5µM*,i,i
CC(C)c1nc2c(c(-c3ccc(O)cc3)n1)CN(Cc1ccc(OC(F)(F)F)cc1)CC2,22.4µM*,-0.5%,22.4µM*,i,i
O=C(O)c1cccc(-c2ccc(OC(F)(F)F)cc2)c1,-0.8%[138 µM],nt,-23.6%[172 µM],i,nt
O=C1CCN(C(=O)COc2ccc(F)cc2)CCCC(c2nc(-c3cnccn3)no2)CCN1 (configuration not stated),-9.6%,-1.0%,2.7%,i,i
C[C@@H]1CN(c2ccc3nnc(-c4ccccn4)n3n2)C[C@H](C)O1,79.4µM*,0.8%[70.6 µM],?,-4.1%[88.5 µM],i
SMILES,3T3 cytotox,NPR1 antag,HEK cytotox,GPT2 inh,Luciferase inh
O=C([C@@H]1CCCN1c1nccc(Nc2ccccc2Cl)n1)N1CCCC1,?,nt,?,2.0%,nt
CC(NC(=O)c1csc2nc(-c3cccc(C(F)(F)F)c3)cn12)c1ccncn1 (configuration not stated),?,0.2%,?,-20.5%,39.8µM*
O=C1COc2ccc(-c3ccccc3)nc2CN1Cc1ccccc1F,?,-11.2%[70.6 µM],?,-9.0%[88.5 µM],i
COc1cc(CNC(=O)c2ccc3c(c2)N(C)C2CCCN2C3=O)cc(OC)c1 (configuration not stated),-17.6%,0.0%,-18.9%,i,i
OC1(c2csc(CN3CCc4ccccc4C3)n2)CCN(C2CCC2)CC1,100µM*,3.6%[70.6 µM],70.8µM*,-36.2%[88.5 µM],i
CCCN(C)c1nccnc1OC1CCN(C(=O)C2CCOCC2)C1 (configuration not stated),-8.1%,4.0%,-12.9%,3.8%,39.8µM*
OC1CN(Cc2ccccc2)CCN(c2nc(-c3ccccc3)no2)C1 (configuration not stated),-9.9%,?,?,i,39.8µM*
O=C(c1cc2n(n1)CC(c1ccc3c(c1)OCO3)OC2)N1CCN(c2ccccc2)CC1 (configuration not stated),?,?,?,-7.3%,i
Cc1cccc(-c2nc3ccc(C(=O)NC(C)C)cc3o2)n1,?,nt,?,i,nt
O=S(=O)(NCC1CN(CC2CC2)CC12CCCCC2)c1cccs1 (configuration not stated),?,nt,?,i,nt
Cc1ccc(S(=O)(=O)N2CC(c3nc(-c4ccncc4)no3)C2)cc1,-17.8%,-21.5%,?,-9.0%,i
O=C(Nc1ccc(F)cc1)c1ccn2nccc2c1,-25.8%[138 µM],-9.4%[70.6 µM],?,-5.1%[88.5 µM],50.1µM*
COc1ccc(C(=O)N2CCC(C(=O)N3CCC(c4ccccc4)CC3)CC2)cc1,-33.7%,nt,-28.3%,-6.0%,nt
Cc1ccc(CNC(=O)C2(c3ccc(NC(=O)C4CC4)cc3)CCCCC2)o1,?,-10.0%,44.7µM*,1.9%,i
CNC(=O)c1ccc2c(c1)OCCN(c1ccccc1)C2,-25.5%[174 µM],0.9%[70.6 µM],?,-0.3%[88.5 µM],i
CC(=O)N1CCC2(CC1)CCN(c1ncccc1C#N)CC2CO (configuration not stated),-3.1%,5.7%,-2.4%,?,i
COCc1ccc2c(c1)c(OC(C)(C)C(=O)NCCCN1CCCC1=O)nn2CCC(C)C,31.6µM*,-2.4%,-1.3%,2.3%,i
CC(C)c1ccc(C(=O)NCc2ccnc3[nH]ccc23)cc1,?,-3.0%[70.6 µM],?,i,25.1µM*
O=C(NCc1ccccc1)c1ccccc1OC1CN(Cc2cccc(F)c2F)C1,20µM*,nt,?,0.1%,nt

# Bioassay records from PubChem.
